# Screening results deposited in PubChem BioAssay by The Scripps Research Institute Molecular Screening Center.
# Hits are enriched below; roughly 4.2% of the tested compounds scored in any of these assays.
# hcDAF-12 act: H. contortus DAF-12 nuclear receptor activators, primary screen, cell-based, luminescence, HEK293, lit1-tk-luc reporter; AID 652067, 2013; 1.4% of 370,000 active; activation, % at 6.8 µM; HEK293 hcDAF-12 lit1-tk-luc reporter; 0% DMSO, 100% Δ7-dafachronic acid;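 active means activation above the mean of all tested compounds plus 3 SD, cut at about 5.5% in these data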;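 further: 100% = response to 3 µM Δ7-dafachronic acid high control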
# ssDAF12 agonist: S. stercoralis DAF-12 nuclear receptor activators, primary screen, cell-based, luminescence, HEK293, GRIP1 co-expression, lit1-tk-luc; HEK293 ssDAF-12/GRIP1 lit1-tk-luc reporter; % of 3 µM dafachronic acid response; activation, % at 6.8 µM; 1% of 370,000 active; AID 652126, 2013;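 active means activation above the mean over all tested compounds plus 3 SD, cut at about 0.9% in these data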;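 further: 0% = DMSO-only wells and 100% = 3 µM delta7-dafachronic acid wells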
# DAX1 inh: DAX1 (NR0B1) inhibitors on StAR promoter, primary screen, cell-based, luminescence, SF-1 (NR5A1), full-length DAX-1. HEK293T StAR-luciferase reporter, SF-1/DAX-1 repression relief. inhibition, % at 6.8 µM. 1.1% of 370,000 active. AID 652010, 2013;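 active means inhibition above the mean over all tested compounds plus 3 SD, cut at about 3.6% in these data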;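 further: 0% = DAX-1 cells with DMSO and 100% = cells lacking DAX-1 with DMSO; higher inhibition means more luminescence from relief of DAX-1 repression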
# SMARCA2 act: SMARCA2 (BRM) function activators, primary screen, cell-based, luminescence, high throughput; MG213 cells, MMTV-luciferase reporter, dexamethasone, overnight; activation, % at 9.1 µM; 1% of 370,000 active; AID 652017, 2013; in the data active means activation above about 7.8%;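 further: 0% = vehicle wells and 100% = reference activator wells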
# hgDAF12 agonist: H. glycines DAF-12 receptor agonists, primary screen, cell-based, luminescence, HEK293, GAL4 fusion, UAS-luciferase; activation, % at 6.8 µM; HEK293 GAL4-hgDAF12 UAS-luciferase reporter, agonist luminescence; normalized to butyrate control; 1.8% of 370,000 active;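 active means activation above a cutoff set at the mean of all screened compounds plus 3 SD, cut at about 10% in these data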;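 further: 0% = DMSO wells and 100% = sodium butyrate wells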
# Starred values were filed as active, the others as inactive; nt = no result shown.
SMILES,hcDAF-12 act,ssDAF12 agonist,DAX1 inh,SMARCA2 act,hgDAF12 agonist
CCCc1nc2ccc(C)cn2c1Cc1cccc(Cl)c1,5.6*,1.6*,1,-1,8
Cc1cccc(CN2CCC(n3nccc3NC(=O)CCCc3ccccc3)CC2)c1,-1,-1,0,-5,1
CCc1ccc(NC(=O)c2ccccc2NC(=O)C2CCCO2)cc1 (stereo not drawn),3,0,2,7,13*
O=C(CCS(=O)(=O)c1ccccc1)N(CCCN1CCOCC1)c1nc2c(F)cccc2s1,1,-1,1,4,2
Cc1ccc(S(=O)(=O)N2CCCN(C(=O)c3cc4ccccc4[nH]3)CC2)cc1,5.8*,0,0,2,4
CCCc1cc(C(=O)NCc2cccnc2)no1,5.8*,-1,0,0,3
CN1CCC(Oc2ccc(Sc3ccccc3)cc2)CC1,6,-1,1,2,11*
CCc1nc2ccc(C(=O)N(C)CCCN(C)C)cn2c1N(CC)CCOC,0,-1,1,-2,0
C=CCN1C/C(=C/c2ccccc2)N2C(=O)CC(c3ccccc3)N=C12 (stereo not drawn),-2,-2,nt,nt,0
CNc1nc(-c2ccc3c(c2)CCN3C(=O)c2ccc(F)cc2)cs1,-1,-2,-1,-3,1
COc1ccc(C(=O)Nc2cc(OC)nc(OC)n2)cc1,4,0,2,8,12*
CC(C)[C@H]1/C(=C/C2CC2)N2C(=O)C[C@H](c3cccc(C(F)(F)F)c3)N=C2N1Cc1ccc2c(c1)OCO2,-2,-1,nt,nt,-1
O=C(N[C@H](Cc1ccccc1)C(=O)NCc1ccc(OC(F)(F)F)cc1)[C@H]1O[C@@H](n2ccc(=O)[nH]c2=O)[C@H](O)[C@@H]1O,-1,-1,0,-3,1
C[C@H]1CN([C@@H](C)CO)C(=O)CCCn2cc(nn2)CO[C@@H]1CN(C)S(=O)(=O)c1ccccc1F,0,-1,0,-1,2
COc1ccc2ccccc2c1/C=N/n1cnnc1,6.5*,0,0,1,5
CC1=N/C(=C\c2ccc(OC(C)C)cc2)C(=O)N1c1ccc(C(=O)O)cc1,-3,1.9*,0,1,2
O=C(c1cc(F)cc(F)c1)N1CCCC(c2nc(-c3cccs3)no2)C1 (stereo not drawn),-1,-1,0,-3,1
CCc1noc(C)c1C(=O)Nc1nc2ccc(F)cc2s1,3,0,3.9*,4,10
COc1ccc(C2=Nc3ccccc3N(C(=O)c3cccnc3)C2C(=O)NC(C)(C)C)cc1 (stereo not drawn),0,-1,1,2,3
Cc1ccc(C(=O)N2CCC(C)CC2)cc1C,-1,2.2*,1,2,4
Cc1cccc(NC(=O)Nc2cnccn2)c1,-2,-1,0,-1,-2
CCCN1CC(=O)N2[C@H](C[C@@]3(n4ccc5ccccc54)c4ccccc4N(S(=O)(=O)c4ccccc4)[C@@H]23)C1=O,-1,-1,0,2,1
Cc1ccc(S(=O)(=O)N2CCCC(C(=O)Nc3c(C)n(C)n(-c4ccccc4)c3=O)C2)cc1C (stereo not drawn),-3,-1,-1,6,5
CCOC(=O)CC[C@@]1(C(=O)OCC)C[C@@H](CC(=O)NCCCOC)C(=O)N2CCCC=C21,0,1.6*,1,0,0
Cn1cccc1C(=O)NC1CCCCCC1,4,0,4.4*,4,9
SMILES,hcDAF-12 act,ssDAF12 agonist,DAX1 inh,SMARCA2 act,hgDAF12 agonist
Cc1coc2c(C)c3oc(=O)c(CCC(=O)N[C@H](C(=O)O)C(C)C)c(C)c3cc12,-1,-2,-1,-2,-1
C#CCOCCOCCOCCNc1nc(N2CCOCC2)nc(N2CCN(C(=O)[C@H](CCC(=O)O)n3cc(C(N)CO)nn3)CC2)n1 (stereo partly drawn),0,-1,nt,nt,6
Cc1ccc(N2/C(=N/c3nc(C)cc(C)n3)NC(=O)CC2C(=O)O)cc1 (stereo not drawn),5.8*,0,0,1,3
CC1CCCCC12NC(=O)N(CC(=O)N1CCc3ccccc31)C2=O (stereo not drawn),5.8*,1,-1,0,2
CCc1cc(C(=O)NNC(=S)Nc2ccccc2C)cs1,2,0,3.6*,2,12*
CCc1ccc(/C=N/NC(=O)c2ccccn2)cc1,6,0,2,5,11*
CN(C)S(=O)(=O)c1ccc(N2CCCC2)c(C(=O)Nc2nc3ccc(F)cc3s2)c1,5,0.9*,1,-1,5
O=C(O)c1ccccc1-c1ccccc1C(=O)Nc1ccc2c(c1)C(O)c1ccccc1-2 (stereo not drawn),3,0,0,-3,3
O=C(NC1CCCCN(Cc2cccc(F)c2)C1=O)c1ccc(F)cc1 (stereo not drawn),-2,-2,0,-1,0
COc1cccc(CNC(=O)C2CCN(c3nc(OC)nc(OC)n3)CC2)c1,-3,-1,-1,-7,1
Cc1ccc2nc(CCc3ccc(N)cc3)[nH]c2c1,2,0,1,3,11*
Cc1ccc2oc(C(=O)N(C)Cc3ccon3)c(C)c2c1,6.5*,0,2,7,10
CCCCCCC12C(=Cc3cc4c(cc31)OCCO4)c1cc(OC)c(OC)cc1C(CC(=O)O)N2C(=O)OC (stereo not drawn),-1,-2,0,-8,-5
O=C(c1cccs1)N1CCCc2ccccc21,0,-2,0,-2,0
Cc1ccc(/C=N/NC(=O)C2(C)CC2(Br)Br)cc1 (stereo not drawn),0,2.0*,0,0,-1
COc1cccc(-c2cc(C(=O)Nc3ccccc3)c3ccccc3n2)c1,2,-1,0,1,-2
COCCNC(=O)COC(=O)CSCc1nc2ccccc2s1,5.8*,0,0,0,2
Cc1ccc(NC(=O)c2cc(-c3ccco3)on2)cc1C,2,0,0,6,13*
O=S(=O)(NCC(c1ccco1)N1CCc2ccccc2C1)c1ccc(Br)cc1 (stereo not drawn),-1,-1,3.7*,-1,2
Cc1occc1C(=O)OCC(=O)Nc1ccc(F)cc1,4,0,0,3,11*
O=C(c1ccc(Cl)cc1)c1cnc(Nc2ccccc2Cl)s1,2,0,1,2,13*
C/C(=N\NC(=O)c1ccc(Br)cc1)c1ccccc1,-1,-1,-1,2,1
COc1ccccc1C(=O)NCC(=O)OCc1csc(-c2ccccc2)n1,5.7*,0,1,0,9
COc1cc2c(cc1NC(=O)CSc1ccccn1)oc1ccccc12,6.5*,0,2,3,4
